Experimental findings from PubChem BioAssay AID651791 (National Center for Advancing Translational Sciences (NCATS), 2012) are described below.

Results filed as inconclusive are left out. Active and inactive are the calls of the source. The call rests on the fitted dose curve; in most records, active means well fitted inhibition curve with a large enough effect; inconclusive means small, poorly fitted or top-dose-only effect; inactive means no such curve, though single readings can be large or run the other way.
Potency means the concentration at half of the fitted maximal effect.

The experiment can be described thus: InCell qHTS Assay for Inhibitors of the mTORC1 Signaling Pathway in MEF (Tsc2-/-, p53-/-) Cells: Hit Validation.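 Further: phospho-S6 Ser235/236 signal normalized to propidium iodide cell count per well; nearly all actives have a fitted effect of over 75% in size.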 The settings on record: phospho-rpS6 immunofluorescence, 24 h; activity change, negative = inhibition: at 38.3 µM (top of the series).
Take `CC1C(=O)Nc2ccc(S(=O)(=O)Nc3ccccc3Br)cc2NC1=O` (configuration not stated): the activity change, negative = inhibition was -100%.
On to `COc1cccc(-n2c(-c3ccco3)nc3c(cnn3-c3ccc(C)cc3)c2=O)c1`, for which the activity change, negative = inhibition was -100%.
Turning to `COc1ccc(-c2[nH]nc3nc(-c4cc(OC)c(OC)c(OC)c4)cc(C(=O)O)c23)cc1`, the activity change, negative = inhibition was -100%.
As to `CCNC(=O)c1c(NC(=O)c2nc(S(=O)(=O)CC)ncc2Cl)sc2c1CCCC2`, the Potency is 2.07 µM (active).
As for `Cc1ccc(C(C)C)c(OCC(=O)Nc2cc(-c3nc4ccccc4[nH]3)ccc2C)c1`, the activity change, negative = inhibition is -100%.
As to `Cc1cc(C)cc(OCC(=O)Nc2cccc(-c3nc4ccccc4[nH]3)c2)c1`, the activity change, negative = inhibition is -100%.
For the compound `CCCCN(C)CCNC(=O)c1cc2c(=O)n(C)c3ccccc3c2n1C`, the activity change, negative = inhibition was -100%.
Turning to `COc1ccc(CNC(=O)c2cccc(N3CCCS3(=O)=O)c2)cc1OC`, the activity change, negative = inhibition is -100%.
As for `Cc1ccccc1CN1C(=O)C(O)(CC(=O)c2ccccc2)c2cc(Cl)ccc21` (configuration not stated), the activity change, negative = inhibition is -2.04%.
Still for that read-out and setting: as for `COc1ccc(S(=O)(=O)N(CCc2ccccc2)CC(=O)Nc2cccc(OC)c2)cc1`, the figure is -100%; as for `O=C(Nc1cccc(NC(=O)c2ccccc2Cl)c1)c1cccc(Br)c1`, -100%.
With `CCOc1ccc(NC(=O)N(Cc2c[nH]c3ccccc23)C2CCCCCC2)cc1`, the activity change, negative = inhibition was -100%.
As to `CCc1ccc(NC(=O)Cn2c(=O)n(-c3ccc(OC)cc3)c(=O)c3ccc(C(=O)NCc4ccc(C)cc4)cc32)cc1`, the Potency is 13.1 µM (active).
Turning to `CCOC(=O)N1CCN(Cc2nc3cc(NC(=O)CC)ccc3n2C(C)C)CC1`, the activity change, negative = inhibition is -100%.
Still for that read-out and setting: under `Cc1ccc(C2c3c(-c4ccccc4O)n[nH]c3C(=O)N2CCc2ccccc2)cc1` (configuration not stated) stands -100%.
For the compound `CCOC(=O)c1c(NC(=O)c2nc(S(C)(=O)=O)ncc2Cl)sc(C(C)=O)c1C`, the Potency was 3.69 µM (active).
As to `Cc1ccc(-c2nnc(Nc3cccc(Cl)c3)c3ccccc23)cc1S(=O)(=O)N1CCN(C)CC1`, the activity change, negative = inhibition is -100%.
Turning to `CCOC(=O)c1c(NC(=O)c2cc(CC)on2)sc(C(C)=O)c1C`, the activity change, negative = inhibition was -100%.
Turning to `CCCN1C(=O)C(Cc2nc3ccccc3c(=O)n2CC)c2ccccc21` (configuration not stated), the activity change, negative = inhibition was -100%.
Still for that read-out and setting: as for `Cc1ccc2nc(/C(C#N)=C/c3ccc(-c4ccc(F)cc4F)o3)[nH]c2c1`, the figure is -100%; as for `O=C(NCc1ccccc1)c1ccc2c(c1)N(Cc1ccccc1F)C(=O)c1ccccc1S2=O` (configuration not stated), -100%.
Same read-out and setting: as for `COc1ccccc1-c1noc(CSc2nc3ccc(C)cc3[nH]2)n1`, the figure is -100%.
For `O=C(CC(NCc1cccnc1)C(=O)O)Nc1ccc(O)cc1` (configuration not stated), the activity change, negative = inhibition is -100%.
The same measure, in the same setting: as for `CCOc1cccc(C2CC(=O)Nc3cc4c(cc32)OCCO4)c1` (configuration not stated), the figure is -14.6%; as for `CCNc1nc2c(c(=O)[nH]c(=O)n2C)n1CC(O)COc1ccc(Cl)cc1Cl` (configuration not stated), -100%.
On the same count and under the same terms, as for `COc1ccc(-c2ccc(CCC(=O)O)n2-c2cc(Cl)ccc2O)cc1`, the figure is -100%; as for `COc1ccc(C(=O)Nc2ccc3c(c2)N(C)C(=O)c2ccccc2S3)cc1OC`, -100%.
For the compound `CCOC(=O)c1cnc2ccc(OC)cc2c1NCCc1ccccc1`, the activity change, negative = inhibition was -100%.
`CCN(Cc1nc(-c2ccc(OC)cc2)oc1C)S(=O)(=O)c1ccc(Cl)cc1`: the activity change, negative = inhibition is -100%.
`COc1ccc(-c2n[nH]c3c2C(c2ccc(O)cc2)N(c2ccc(Br)cc2)C3=O)cc1` (configuration not stated): the activity change, negative = inhibition is -100%.
Turning to `Cc1ccccc1NC(=O)c1c(NC(=O)C(F)(F)F)sc2c1CCCCC2`, the activity change, negative = inhibition is -100%.
`O=C(NC1CCN(Cc2ccccc2)CC1)c1ccc(Cn2c(=O)c3ccccc3n(Cc3ccc(F)cc3)c2=O)cc1`: the activity change, negative = inhibition is -100%.
`Cn1nc(-c2ccc(OCC(=O)Nc3ccccc3)cc2)c2ccccc2c1=O`: the activity change, negative = inhibition is -100%.
For the compound `COc1ccc(NC(=O)c2c(NC(=O)COc3ccccc3)sc3c2CCC(C)C3)cc1` (configuration not stated), the activity change, negative = inhibition is -100%.
For `CCCCOC(=O)c1ccc(NC(=O)c2ccc3c(c2)CCN3S(=O)(=O)c2ccccc2)cc1`, the activity change, negative = inhibition was -100%.
Consider `CCOc1ccc(S(=O)(=O)N(C(C)=O)c2ccc3oc(C)c(C(=O)OC)c3c2)cc1`, for which the activity change, negative = inhibition was -100%.
For `CN1CCN(C2(CNC(=O)COc3ccc(C(C)(C)C)cc3)CCCCC2)CC1`, the activity change, negative = inhibition was -100%.
